Bioassay records: PubChem BioAssay, Sanford-Burnham Center for Chemical Genomics
TIM10 inh = TIM10 yeast growth inhibition; S. cerevisiae TIM10 strain growth, BacTiter-Glo luminescence, 24 h; inhibition, % at 10 µM; 1.4% of 330,000 active;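 active means inhibition of 40% or more at the single tested concentration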;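 further: wild-type TIM10 isogenic control strain grown at permissive 25 °C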
NLRP3 yeast inh = inhibitors of NALP3 inflammasome in yeast; AID 2825; 0.39% of 330,000 active; Yeast reconstituted NLRP3/ASC/caspase-1, beta-gal luminescence, 24 h; inhibition, % at 10 µM;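 active means inhibition of 50% or more; inactive means inhibition below 50%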;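 further: plate controls were induced DMSO wells for no effect and uninduced yeast grown without galactose for full effect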
tim23-1 inh = tim23-1 yeast growth inhibition. S. cerevisiae tim23-1 growth, BacTiter-Glo luminescence, 24 h. inhibition, % at 20 µM. 1.3% of 330,000 active;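 active means growth inhibition of the mutant yeast at or above 50%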;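 further: temperature-sensitive mutant grown at 25 °C; plate controls were DMSO-treated mutant yeast for no effect and medium wells lacking yeast for full effect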
tim10-1 inh = tim10-1 yeast growth inhibition | S. cerevisiae tim10-1 ts strain growth, BacTiter-Glo, 24 h | inhibition, % at 20 µM | 2.2% of 330,000 active;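 active means inhibition of at least 40%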;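 further: mutant grown at 25 °C; 0% = DMSO wells with yeast and 100% = wells holding no yeast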
NALP1 inh = blocks the NALP1 inflammasome reconstituted in yeast. S. cerevisiae NALP1/ASC/caspase-1 growth, X-gal OD620, 72 h. inhibition, % at 10 µM. 0.61% of 280,000 active; in the data active means inhibition mostly above about 24%, no sharp cut-off; inactive means mostly below about 32%
tim23-1 confirm = tim23-1 yeast growth inhibition, confirmed; AID 463218; shares compounds with tim23-1 inh; 83% of 4,400 active; S. cerevisiae tim23-1 growth, BacTiter-Glo luminescence, 24 h; inhibition, % at 20 µM;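 active means inhibition above about 39% in either of two replicate wells at 20 µM, limit read from the data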;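 further: temperature-sensitive tim23-1 mutant grown at 25 °C; 0% = DMSO wells with yeast and 100% = medium wells without yeast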
Numbers without * were called inactive. A selection: hits, their analogues and other compounds. The true share with any hit is near 4%.

What do the screens show for `C[C@H](CO)N1C[C@H](C)[C@@H](CN(C)S(C)(=O)=O)Oc2ccc(NC(=O)Nc3ccccc3)cc2C1=O`?
TIM10 inh: 4; NLRP3 yeast inh: 7; tim23-1 inh: -8; tim10-1 inh: -15

Results for CCCn1nnc(NC(=O)/C=C/c2ccccc2)n1 ?
TIM10 inh: 12; NLRP3 yeast inh: 4; tim23-1 inh: 13; tim10-1 inh: -10; NALP1 inh: 16

How did COc1ccc(N(C(=O)CNC(=O)c2cccs2)C(C(=O)NC2CCCC2)c2cccnc2)cc1 (centres undefined) do in these assays?
TIM10 inh: 12; NLRP3 yeast inh: 5; tim23-1 inh: 50*; tim10-1 inh: 7; NALP1 inh: 19; tim23-1 confirm: 14

What do the screens show for `CC[C@]12c3[nH]c4cc(-c5ccco5)ccc4c3CCN1C(=O)[C@@H](CC(=O)NCCCOC)C[C@@H]2C(=O)N1CCN(C(=O)c2ccco2)CC1`?
TIM10 inh: 1; tim23-1 inh: 30; tim10-1 inh: 18

How did Cc1cccc(C(=O)NNC(=O)c2c(O)c3ccccc3n(C)c2=O)c1 do in these assays?
TIM10 inh: 15; tim23-1 inh: 67*; tim10-1 inh: 0; NALP1 inh: 1; tim23-1 confirm: 21

What do the screens show for `Cc1ccc(S(=O)(=O)N2CCN(CC(=O)Nc3ccc(N4CCOCC4)cc3)CC2)cc1C`?
TIM10 inh: 4; NLRP3 yeast inh: 11; tim23-1 inh: 19; tim10-1 inh: 18; NALP1 inh: 16

Results for c1nc(Nc2ccc(N3CCOCC3)cc2)c2ccsc2n1 ?
TIM10 inh: -15; NLRP3 yeast inh: 12; tim23-1 inh: 7; tim10-1 inh: 8; NALP1 inh: 9

How did Cn1cccc1-c1nc2ccc(NC(=O)c3cccs3)cc2[nH]1 do in these assays?
TIM10 inh: 24; NLRP3 yeast inh: 11; tim23-1 inh: 56*; tim10-1 inh: 1; NALP1 inh: -1; tim23-1 confirm: 48*

Results for O=C(CNC(=O)C12CC3CC(CC(C3)C1)C2)OCc1ccc(F)cc1Cl ?
TIM10 inh: 28; NLRP3 yeast inh: 24; tim23-1 inh: 52*; tim10-1 inh: 22; tim23-1 confirm: 60*

Results for COc1cccc(C(=O)Nc2ccccc2C(=O)N2CCCC2)c1 ?
TIM10 inh: 2; NLRP3 yeast inh: 4; tim23-1 inh: 94*; tim10-1 inh: 20; NALP1 inh: 5; tim23-1 confirm: 12

What do the screens show for `CCC(=O)NC(c1cccs1)c1cc(Cl)c2cccnc2c1O` (centres undefined)?
TIM10 inh: 35; NLRP3 yeast inh: 27; tim23-1 inh: 51*; tim10-1 inh: 28; NALP1 inh: -10; tim23-1 confirm: 70*

What do the screens show for `Cc1cccc(N2CCN(C(=O)c3ccc4[nH]c(C)c(C)c4c3)CC2)c1C`?
TIM10 inh: 19; NLRP3 yeast inh: 9; tim23-1 inh: 29; tim10-1 inh: 13

Results for CC12CCC(c3c(C(=O)Nc4nccs4)nn(-c4ccccc4)c31)C2(C)C (centres undefined) ?
TIM10 inh: 34; NLRP3 yeast inh: 8; tim23-1 inh: 59*; tim10-1 inh: 22; NALP1 inh: 23; tim23-1 confirm: 57*

What do the screens show for `COC(=O)c1ccc(NC(=O)c2nc(S(=O)(=O)Cc3cccc(C)c3)ncc2Cl)cc1`?
TIM10 inh: 1; NLRP3 yeast inh: 16; tim23-1 inh: 69*; tim10-1 inh: 32; NALP1 inh: 9; tim23-1 confirm: 51*

How did C=Cc1cccc(NC(=O)c2ccc(NC(=O)c3ccco3)cc2)c1 do in these assays?
TIM10 inh: -10; NLRP3 yeast inh: 37; tim23-1 inh: 51*; tim10-1 inh: -19; NALP1 inh: 8; tim23-1 confirm: 38*

How did CCCc1[nH][nH]c(=O)c1C(c1ccc(Br)cc1)C(C#N)C#N (centres undefined) do in these assays?
TIM10 inh: 35; NLRP3 yeast inh: 22; tim23-1 inh: 59*; tim10-1 inh: 33; NALP1 inh: 37; tim23-1 confirm: 35

Results for O=C(Nc1ccc(C(F)(F)F)cc1Cl)c1ccc(Cn2cc(Br)cn2)o1 ?
TIM10 inh: 7; NLRP3 yeast inh: 23; tim23-1 inh: 24; tim10-1 inh: 37; NALP1 inh: 5

How did O=[N+]([O-])c1ccc2c(c1N1CCCCC1)=NC1(CCCCC1)[N+]=2[O-] do in these assays?
TIM10 inh: 27; NLRP3 yeast inh: 17; tim23-1 inh: 54*; tim10-1 inh: 35; NALP1 inh: 0; tim23-1 confirm: 42*

How did COc1cc2[nH]c(C(=O)N3CCN(c4ccccc4F)CC3)cc2c(OC)c1OC do in these assays?
TIM10 inh: 24; NLRP3 yeast inh: 2; tim23-1 inh: 51*; tim10-1 inh: 37; NALP1 inh: 18; tim23-1 confirm: 38

How did O=C(Nc1ccc(Br)c(Cl)c1)C1CC1 do in these assays?
TIM10 inh: 32; NLRP3 yeast inh: 21; tim23-1 inh: 63*; tim10-1 inh: 2; NALP1 inh: 45*; tim23-1 confirm: 56*

How did CCOc1ccc(CSC(=N)N)cc1Cl do in these assays?
TIM10 inh: -4; NLRP3 yeast inh: 5; tim23-1 inh: 6; tim10-1 inh: 8; NALP1 inh: 3

How did Nc1c(-c2ccc(Cl)cc2)cnn1-c1cc(C(F)(F)F)cc(C(F)(F)F)c1 do in these assays?
TIM10 inh: -5; NLRP3 yeast inh: 1; tim23-1 inh: -1; tim10-1 inh: -5

Results for O=C(Cn1c2ccc(F)cc2c2nc3n(c(=O)c21)CCS3)Nc1ccccc1C(F)(F)F ?
TIM10 inh: 7; NLRP3 yeast inh: 5; tim23-1 inh: 1; tim10-1 inh: 36; NALP1 inh: 8

How did CC(C)(C)C(=O)Nc1ccc(S(=O)(=O)N2CCC(c3nc4ccccc4[nH]3)CC2)cc1 do in these assays?
TIM10 inh: 4; NLRP3 yeast inh: 9; tim23-1 inh: 3; tim10-1 inh: 10

How did CN1/C(=C/C(=S)NC(=O)C2(C)CC2(Cl)Cl)C(C)(C)c2ccccc21 (centres undefined) do in these assays?
TIM10 inh: 27; NLRP3 yeast inh: 13; tim23-1 inh: 37; tim10-1 inh: 1; NALP1 inh: 5

How did Fc1cccc(-c2cc3nc4c(c(N5CCC6(CC5)OCCO6)n3n2)CCCC4)c1 do in these assays?
TIM10 inh: 31; NLRP3 yeast inh: 15; tim23-1 inh: 52*; tim10-1 inh: 21; NALP1 inh: 21; tim23-1 confirm: 37

How did Cc1nc2scc(C)n2c(=O)c1S(=O)(=O)Nc1ccc(N2CCOCC2)cc1 do in these assays?
TIM10 inh: -3; NLRP3 yeast inh: 8; tim23-1 inh: 71*; tim10-1 inh: -2; NALP1 inh: 26; tim23-1 confirm: 47*

Results for CCOc1ccc(-n2ccnc(SCC(=O)Nc3ccc(CC)cc3)c2=O)cc1 ?
TIM10 inh: 7; NLRP3 yeast inh: 33; tim23-1 inh: 56*; tim10-1 inh: 16; tim23-1 confirm: 53*
